# Results as given in PubChem BioAssay AID1851 (National Center for Advancing Translational Sciences (NCATS), 2009).
# About 5,100 (32%) of roughly 16,000 compounds were called active. Roughly 25% stayed inconclusive and do not appear here. The call rests on the fitted dose curve; in most records, active means well fitted curve in the direction sought with a large enough effect; inconclusive means small, poorly fitted or top-dose-only effect, or effect the other way; inactive means no such curve, though single readings can be large or run the other way. The list shows a part of the results.
# Target: Cytochrome P450 3A4 (Homo sapiens) (UniProt P08684)
# Sequence (P08684 whole entry, looked up): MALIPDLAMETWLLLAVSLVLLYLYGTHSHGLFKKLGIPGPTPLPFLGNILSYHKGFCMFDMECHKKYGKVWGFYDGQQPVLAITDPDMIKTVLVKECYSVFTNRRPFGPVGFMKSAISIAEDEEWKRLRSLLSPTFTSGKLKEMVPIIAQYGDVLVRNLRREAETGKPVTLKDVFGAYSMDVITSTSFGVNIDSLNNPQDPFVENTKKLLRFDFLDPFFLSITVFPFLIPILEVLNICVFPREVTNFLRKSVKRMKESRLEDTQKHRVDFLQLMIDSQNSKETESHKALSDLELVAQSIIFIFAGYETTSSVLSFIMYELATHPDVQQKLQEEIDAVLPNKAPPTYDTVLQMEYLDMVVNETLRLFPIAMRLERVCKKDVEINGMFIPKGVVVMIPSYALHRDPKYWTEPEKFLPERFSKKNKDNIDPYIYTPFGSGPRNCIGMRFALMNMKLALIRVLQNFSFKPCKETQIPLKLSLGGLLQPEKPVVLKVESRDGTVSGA
# Experiment: Cytochrome panel assay with activity outcomes
# Conditions: recombinant CYP, pro-luciferin dealkylation, luminescence, p450-cyp3a4; series mostly up to 57.1 µM; activity, negative = inhibition: at the top concentration
# On the % scale 0 is the no-effect control and ±100 the full control effect.
SMILES,"activity, negative = inhibition",AC50
O=c1c(-c2nnc(SCc3ccc(Cl)cc3Cl)o2)cccn1Cc1ccccc1,–,22.4 µM (active)
COc1cccc(Cn2c(=O)cnc3cnc(OC)nc32)c1,–,10 µM (active)
O=C(C[N+]1(c2ccccc2)CCOCC1)c1ccccc1,-14.4% [at 11.4 µM] (inactive),–
CC(C)Oc1ccc(/C(O)=C2/C(=O)C(=O)N(Cc3cccnc3)C2c2ccco2)cc1 (centres undefined),–,14.1 µM (active)
CN(C)c1ncc2nc(-c3ccccc3)c(=O)n(Cc3ccc(F)cc3)c2n1,-18.3% (inactive),–
CCn1c(-c2ccoc2C)n[nH]c1=S,-8% (inactive),–
CCCCCCCCCCCCCCCC(=O)NC(C)C,-13.2% (inactive),–
Cc1nn(Cc2ccccc2Cl)c(C)c1NC(=O)CCCn1nc(C)c([N+](=O)[O-])c1C,–,2.51 µM (active)
COc1ccc(C)cc1NC(=O)CSc1nnc(-c2ccc(OC)c(OC)c2)n1N,–,7.94 µM (active)
COc1ccccc1NC(=O)C1=C(C)Nc2nc(-c3ccc(N(C)C)cc3)nn2C1c1ccncc1 (centres undefined),–,1.26 µM (active)
O=C(C1CCN(S(=O)(=O)c2cccc3nsnc23)CC1)N1CCn2c1nc1ccccc12,–,14.1 µM (active)
O/N=C/c1ccccc1OCc1ccc(Cl)cc1,–,12.6 µM (active)
N#Cc1ccc(C(c2nnnn2C2CCCC2)N2CCC(Cc3ccccc3)CC2)cc1 (centres undefined),–,4.47 µM (active)
CSc1nc(N)c2ncn([C@@H]3O[C@@H](COP(=O)(O)OP(=O)(O)O)[C@@H](O)[C@H]3O)c2n1,-2.32% (inactive),–
CC(=O)Oc1cc(C(F)(F)F)ccc1C(=O)O,–,inactive
CN(C)CCCNc1c(C(=O)O)cnc2c1cnn2C,2.18% (inactive),–
Cc1cccc2c1OCC/C2=N\NC(=O)COc1ccccc1Cl,0.168% (inactive),–
COc1cccc2c1OC[C@@H](CO)[C@H]2N(C)C(=O)Nc1ccc(Cl)cc1Cl,–,14.1 µM (active)
COCC(=O)N1CCC2(CCCN(C(=O)Nc3cccc(C#N)c3)C2)CC1,-14.3% (inactive),–
CC(=O)N1CCC2(CC1)CCN(c1cccc(-c3ccccc3)c1)CC2,-17.6% (inactive),–
CCCc1nnc(NC(=O)c2cccs2)s1,-3.1% (inactive),–
N#Cc1c(NC(=O)CCC(=O)O)ccc2ccccc12,-1.16% [at 11.4 µM] (inactive),–
CCc1cc2c(=O)c(-c3nc4ccccc4n3C)c(C)oc2c(CN(CC)CC)c1O,-26.8% (inactive),–
O=c1c(-c2cccs2)nc2cnc(Oc3ccccc3)nc2n1C1CC1,5.66% (inactive),–
COC(=O)C/C=C\[C@@H](C)[C@@H](/C=N\OC[C@@H](O)COCc1ccco1)OC,-28.9% [at 11.4 µM] (inactive),–
CCNc1ncc2nc(C)c(=O)n(C[C@H]3CCCO3)c2n1,-10.9% (inactive),–
c1ccc2c(Nc3ccncc3)nc(-c3ccc4c(c3)OCO4)nc2c1,–,0.501 µM (active)
COc1ncc2nc(-c3ccc(Cl)cc3)c(=O)n(-c3ccccc3)c2n1,11.2% (inactive),–
CC(C)(CO)N1CCN(C(=S)Nc2ccccc2)CC1,-8.25% [at 11.4 µM] (inactive),–
